Source: PubChem
Rows were chosen to be rich in hits. Some 2.4% of all compounds tested hit in one or more screens of this group.
D2 antag – antagonists of human D2 dopamine receptor | HEK293 TREx D2 cells, calcium flux, dopamine EC80 | 2% of 340,000 active | AID 485344 | P14416 | inhibition, % at 10 µM; in the data active means inhibition above about 30%; inactive means below that, where a call was filed; further: 0% is about no effect
Target sequence (P14416 whole entry, looked up): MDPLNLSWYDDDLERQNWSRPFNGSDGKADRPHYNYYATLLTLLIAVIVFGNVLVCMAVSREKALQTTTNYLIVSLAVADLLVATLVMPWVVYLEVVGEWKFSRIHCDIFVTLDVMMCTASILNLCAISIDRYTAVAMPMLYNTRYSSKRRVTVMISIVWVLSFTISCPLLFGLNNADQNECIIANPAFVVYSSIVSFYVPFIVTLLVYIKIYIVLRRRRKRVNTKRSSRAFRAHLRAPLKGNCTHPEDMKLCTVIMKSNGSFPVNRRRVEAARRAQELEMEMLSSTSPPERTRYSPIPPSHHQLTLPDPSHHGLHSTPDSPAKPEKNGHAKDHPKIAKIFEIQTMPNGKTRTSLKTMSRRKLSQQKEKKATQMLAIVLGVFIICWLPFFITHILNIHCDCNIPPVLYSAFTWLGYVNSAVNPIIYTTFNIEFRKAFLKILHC
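Inhibition of EC80 dopamine-driven calcium flux, recorded kinetically, defines activity here; cells are a tetracycline-induced HEK293 T-REx line expressing force-coupled D2.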
D2 ag-1 – activates the human D2 dopamine receptor; P14416; HEK293 T-REx D2 cells, calcium flux agonist mode; activation, % at 2 µM; 0.53% of 340,000 active; AID 485358;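 active means activation over 3 SD above normal in the single-dose calcium agonist read, cut at about 30% in these data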; further: 0% is about no effect
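Tetracycline-induced HEK293 Trex cells with D2 receptor force-coupled to calcium signaling, plated overnight at 30 C and loaded with no-wash calcium dye. Calcium flux read kinetically for 180 s after compound addition; responses flag agonists.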
D2 ag-2 – activates the human D2 dopamine receptor. DiscoveRx PathHunter D2 beta-arrestin, luminescence, 90 min; 100% = 57 uM dopamine signal. 0.084% of 360,000 active. activation, % (test concentration not listed); in the data active means activation above about 40%; inconclusive means between about 15% and that limit
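DiscoveRx PathHunter D2 beta-arrestin cells (2,100/well) attached overnight, then compound-stimulated 90 min at 37 C in HBSS/10 mM HEPES/0.1% Tween-20 buffer; beta-galactosidase complementation read by luminescence after 1 h at ambient temperature. Dopamine 57 uM final (EC100) as control.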
D2 PAM-1 – positive allosteric modulators of human D2 dopamine receptor. P14416. DiscoveRx D2 beta-arrestin cells, luminescence, 90 min; 100% = 57 uM dopamine signal. potentiation, % (test concentration not listed). 0.23% of 360,000 active. AID 624464; in the data active means potentiation above about 50%; inconclusive means mostly about 30% to 49%
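PathHunter beta-arrestin assay in DiscoveRx D2 cells. Compounds were added with an EC20 of dopamine (50 nM final) for 90 min at 37 deg C. Luminescence was read 1 h after detection reagent, with 57 uM dopamine as the EC100 control.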
D2 PAM-2 – positive allosteric modulators of human D2 dopamine receptor; P14416; HEK293 T-REx D2, calcium flux, EC20 dopamine potentiation; potentiation, % at 10 µM; 0.34% of 340,000 active; AID 485347;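 active means potentiation over 3 SD above the plate norm, cut at about 30% in these data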; further: 0% is about no effect
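Using a no-wash calcium dye in inducible, force-coupled HEK293 Trex cells expressing D2, we tracked fluorescence each second for 180 s after compound, then for 180 s after EC20 dopamine to detect augmented signalling.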
An asterisk follows results filed as active; ? = inconclusive; / = not tested or not shown.

SMILES	D2 antag	D2 ag-1	D2 ag-2	D2 PAM-1	D2 PAM-2
CCCCNc1nc(Oc2ccc(OCCC)nn2)nc(N(C)C)n1	/	-1	/	/	12
FC(F)(F)c1ccccc1NC(=S)NC1CCN(Cc2ccccc2)CC1	115*	1	-3	-34	-26
CCCCNC(=O)CSc1nc2ccccc2nc1Cc1ccccc1	/	-1	/	/	13
CCC(=O)N1CCc2cc(S(=O)(=O)CCC(=O)Nc3ccc(C(C)=O)cc3)ccc21	2	-1	2	1	7
COCCn1c(SCC(=O)Nc2ccccc2OC)nc2ccccc21	35*	1	-5	0	11
Cc1cccc2nc(-c3cccc(NS(=O)(=O)c4ccccc4)c3)cn12	/	0	/	/	3
CCOc1ccc(NC(=O)CSC2=Nc3ccccc3C3=NC(CCC(=O)NCc4cccs4)C(=O)N23)cc1 (configuration not stated)	/	0	/	/	-8
COc1cc(Br)c(CCNC(=O)c2ccco2)cc1OC	36*	0	-2	-6	-4
COc1ccc(S(=O)(=O)Nc2ccccc2C(=O)N2CCCCC2)cc1C	/	/	-7	-8	/
CCc1cc2c(SCC(=O)c3cccs3)ncnc2s1	34*	0	-4	-17	0
COc1ccccc1N1CCN(C(=O)c2ccco2)CC1	/	/	3	2	/
O=C(CC1SC(N2CCOCC2)=NC1=O)Nc1cc([N+](=O)[O-])ccc1Cl (configuration not stated)	54*	0	-5	-14	-21
CNS(=O)(=O)c1cn(CC(=O)Nc2ccc(OC)cc2OC)cc1S(=O)(=O)NC	/	0	/	/	-4
COCCNC(=O)CN1C(=O)COc2ccc(Cl)cc21	35*	1	-1	-6	-8
Cc1nn(-c2ccccc2)c(Cl)c1C(=O)NCc1cccs1	44*	-1	-1	-3	-6
Cc1ccc(CN=c2c([N+](=O)[O-])nn(-c3cccc(Cl)c3)n2O)cc1	3	-5	?	?	0
COC(=O)N/N=C\c1c(C)[nH]n(-c2ccccc2)c1=O	13	-1	-4	-14	4
O=C(NCCCN1CCOCC1)c1ccc2nc(Cc3cccc(Cl)c3)oc2c1	-12	0	3	-9	5
Cc1ccc(S(=O)(=O)Cc2ccc(C(=O)NC3CCCCCC3)o2)cc1	6	0	-6	-10	4
OC(c1cccc(Cl)c1)c1ncc(-c2ccc(C(F)(F)F)cc2)[nH]1 (configuration not stated)	/	/	6	0	/
CN(C1CCCCC1)S(=O)(=O)c1ccc2c(c1)c(=O)c(C(=O)N1CCN(c3ccccc3)CC1)cn2C	/	0	/	/	21
Cc1cccc(N2CCN(C(=O)CN3C(=O)COc4ccc(S(=O)(=O)N5CCC(C)CC5)cc43)CC2)c1C	/	1	/	/	-7
CC(=O)c1cccc(NC(=O)C(C)OC(=O)c2ccc(-n3cnnn3)cc2)c1 (configuration not stated)	-13	-1	-1	-8	-4
Cc1ccc(-c2nnn(CC(=O)N(CC(=O)NCCC(C)C)c3ccc(F)cc3)n2)cc1	/	1	/	/	3
COc1ccc(C(=O)N/N=C/c2cn[nH]c2-c2ccc(OC)cc2OC)cc1	5	-2	-5	-37	-30
SMILES	D2 antag	D2 ag-1	D2 ag-2	D2 PAM-1	D2 PAM-2
O=C(NCc1ccncc1)c1csc([C@@H]2O[C@H](CO)[C@@H](O)[C@H]2O)n1	/	/	6	-9	/
COc1ccc(-n2nnnc2-c2cccc(OC)c2)cc1	36*	0	-1	12	-2
O=C(NC1CCN(Cc2ccc(F)cc2)CC1)c1ccccc1	115*	-1	-5	-15	-20
O=C(NCc1ccc(F)cc1)C1CCN(S(=O)(=O)c2cccc3nonc23)CC1	-7	0	-2	-2	32*
COc1ccccc1C1CCN(Cc2ccccc2Cl)CC1	92*	3	0	-15	-33
COc1ccc(N2CC(NC(=O)/C=C\c3ccc(OC)c(OC)c3)CC2=O)cc1 (configuration not stated)	/	-1	/	/	-7
COC(=O)CCNCCSc1nnc(-c2ccco2)n1Cc1ccccc1	33*	2	-6	-25	-13
O=C(CCCOc1ccccc1)N1CCN(C(=O)c2ccco2)CC1	9	1	0	-6	14
CC(C)(C)C(=O)NC(=S)NNC(=O)C(c1ccccc1)c1ccccc1	75*	99*	-16	-21	-11
Cc1c(C#N)c(N)c(C(=O)c2ccccc2)n1Cc1ccccc1	16	0	-4	-15	-5
CCOC(=O)c1cc(NC(=O)c2ccc(Cl)cc2)c(=O)n2c1oc1ccc(Cl)cc12	32*	1	0	-20	15
COc1ccc(NC(=O)C(c2ccc(OC)cc2)N(C)C(=O)CNC(C)=O)cc1 (configuration not stated)	38*	0	-1	-9	-4
O=C(Cc1ccccc1)N1CCN(c2ccccc2F)CC1	-11	9	7	-2	-5
CCN(Cc1ccccc1)Cc1c(O)ccc2c(=O)c(-c3ccc(Cl)cc3)coc12	/	0	/	/	-2
Cc1nc(-c2ccc(Cl)cc2)sc1C1(C)CC(c2cccc(F)c2)=NO1 (configuration not stated)	30*	0	-3	-5	-1
CCOc1cc2c(cc1/C=C/c1noc(C)c1[N+](=O)[O-])OC(C)C2 (configuration not stated)	14	64*	-6	-6	3
O=C1N(CN2CCN(c3cccc(Cl)c3)CC2)c2ccccc2C12OCCCO2	33*	1	-1	-17	-22
C=CCn1c(=O)[nH]c2nc3cc(N=CN(C)C)c(C)cc3nc2c1=O	-6	30*	-4	-11	4
O=C(OCC(=O)N1CCCc2ccccc21)c1ccc(S(=O)(=O)C(F)F)cc1	42*	0	1	-20	-3
Cc1ccc2c(c1)cc1c(=O)n(Cc3cccc(Cl)c3)nc(C)n12	/	0	/	/	5
COc1ccc2c(c1)c(C(O)CN1CCC(Cc3ccccc3)CC1)c(C)n2C (configuration not stated)	51*	0	-2	-19	-26
COc1ccc(-c2oc3ncn4nc(-c5ccccc5OC)nc4c3c2-c2ccc(OC)cc2)cc1	/	/	/	/	-15
Cc1cc(OCc2nn[nH]n2)c2c(-c3ccccc3)cc(=O)oc2c1	51*	-1	-3	-1	4
Cc1cc2ccc(C)c(C)c2nc1SCC(=O)c1cccs1	60*	2	-3	-7	-8
COc1ccc(NC(=O)C(Cc2ccccc2)NS(=O)(=O)c2ccc3c(c2)CCC(=O)N3)c(OC)c1 (configuration not stated)	/	1	/	/	6
